# Reference: PubChem BioAssay (NCATS)
# Results filed as inconclusive are left out. Activity calls are given as the source filed them. The call rests on the fitted dose curve; in most records, active means well fitted inhibition curve with a large enough effect; inconclusive means small, poorly fitted or top-dose-only effect; inactive means flat fitted curve, though single readings scatter.
# Molecular target: Lysine-specific demethylase 5B (Homo sapiens) (UniProt Q9UGL1)
# Assay: Optimization screen for KDM5B Histone Demethylases FDH coupled qHTS against the LOPAC library (AID 1347166)
# Settings: KDM5B demethylation, FDH-coupled NADH fluorescence (FDH is formaldehyde dehydrogenase); series mostly up to 57.5 µM
# Summary of the method: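 KDM5BDeltaAP (200nM final) in 50mM HEPES pH 7.5, 0.01% Tween-20 was preincubated with compound for 10 min at room temperature. A substrate mix of 12.5uM H3K4Me3, 25uM a-ketoglutarate, ascorbate, Fe2+, NAD+ and formaldehyde dehydrogenase was then added. NADH fluorescence (340/450 nm) was read initially and after 30 min.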
# Lysine-specific demethylase 5B (Homo sapiens), sequence (Q9UGL1 whole entry, looked up): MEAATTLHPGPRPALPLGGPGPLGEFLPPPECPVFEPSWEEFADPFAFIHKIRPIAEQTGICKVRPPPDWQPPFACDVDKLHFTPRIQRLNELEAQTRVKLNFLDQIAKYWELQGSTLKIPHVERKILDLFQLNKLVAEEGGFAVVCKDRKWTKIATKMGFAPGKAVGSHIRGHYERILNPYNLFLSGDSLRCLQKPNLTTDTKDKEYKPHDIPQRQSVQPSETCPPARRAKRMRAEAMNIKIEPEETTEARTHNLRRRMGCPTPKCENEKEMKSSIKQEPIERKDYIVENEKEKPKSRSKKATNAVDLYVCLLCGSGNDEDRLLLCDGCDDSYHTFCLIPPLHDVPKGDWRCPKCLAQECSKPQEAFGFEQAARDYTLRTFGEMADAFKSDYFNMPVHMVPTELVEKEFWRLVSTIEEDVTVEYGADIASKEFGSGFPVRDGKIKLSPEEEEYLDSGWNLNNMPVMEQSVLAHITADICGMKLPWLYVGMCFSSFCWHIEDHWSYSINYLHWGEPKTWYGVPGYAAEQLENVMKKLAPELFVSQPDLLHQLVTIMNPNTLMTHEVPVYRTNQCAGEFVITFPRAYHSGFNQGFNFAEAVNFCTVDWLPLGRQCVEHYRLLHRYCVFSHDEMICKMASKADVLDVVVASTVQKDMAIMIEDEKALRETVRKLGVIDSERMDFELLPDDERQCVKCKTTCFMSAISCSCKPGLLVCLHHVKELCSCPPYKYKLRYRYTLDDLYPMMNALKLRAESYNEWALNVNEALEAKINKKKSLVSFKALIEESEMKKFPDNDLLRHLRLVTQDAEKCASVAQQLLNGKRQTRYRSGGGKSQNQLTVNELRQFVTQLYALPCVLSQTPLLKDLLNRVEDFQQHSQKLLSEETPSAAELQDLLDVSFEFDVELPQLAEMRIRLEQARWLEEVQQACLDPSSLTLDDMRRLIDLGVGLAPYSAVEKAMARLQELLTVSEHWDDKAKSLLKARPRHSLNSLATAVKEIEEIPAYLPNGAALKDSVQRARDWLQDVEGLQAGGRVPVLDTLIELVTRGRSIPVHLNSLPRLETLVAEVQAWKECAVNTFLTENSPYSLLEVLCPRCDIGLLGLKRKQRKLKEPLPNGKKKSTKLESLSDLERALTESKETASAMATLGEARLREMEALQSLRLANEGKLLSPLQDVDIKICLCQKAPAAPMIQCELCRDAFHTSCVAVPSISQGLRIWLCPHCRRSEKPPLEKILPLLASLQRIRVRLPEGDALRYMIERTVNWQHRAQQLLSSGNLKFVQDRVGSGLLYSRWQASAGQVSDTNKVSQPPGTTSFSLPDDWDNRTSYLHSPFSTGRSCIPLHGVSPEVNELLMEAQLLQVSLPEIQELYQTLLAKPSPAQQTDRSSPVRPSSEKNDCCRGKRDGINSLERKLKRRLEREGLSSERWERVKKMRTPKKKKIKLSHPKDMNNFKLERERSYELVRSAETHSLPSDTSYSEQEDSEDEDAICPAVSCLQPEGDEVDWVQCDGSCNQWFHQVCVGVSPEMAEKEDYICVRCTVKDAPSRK
row,Compound,outcome
1,Cc1cc(NC(=O)Nc2ccc3c(ccn3C)c2)sn1,inactive
2,NS(=O)(=O)C#Cc1ccccc1,inactive
3,S=C(S)OC1CC2CC1C1CCCC21 (configuration not stated),inactive
4,N=C(N)SCCc1ccc(CCSC(=N)N)cc1,inactive
5,CNC(=O)[C@H]1O[C@@H](n2cnc3c(NCc4cccc(I)c4)ncnc32)[C@H](O)[C@@H]1O,inactive
6,CNc1ncnc2c1ncn2[C@@H]1O[C@H](CO)[C@@H](O)[C@H]1O,inactive
7,O=C(c1ccc(OCCCc2cnc[nH]2)cc1)C1CC1,inactive
8,NCCCS(=O)(=O)O,inactive
9,CN1CCc2cccc3c2C1Cc1ccc(O)c(O)c1-3 (configuration not stated),inactive
10,O=C(O)CC1CCCc2ccccc2C1O (configuration not stated),inactive
11,CC(C)(C=O)Cc1cc(C(C)(C)C)c(O)c(C(C)(C)C)c1,inactive
12,CCOC(=O)N1CCN(/[N+]([O-])=N/Oc2ccc([N+](=O)[O-])cc2[N+](=O)[O-])CC1,inactive
13,CNC(=O)[C@H]1O[C@@H](n2cnc3c(NCc4ccc(N)cc4)ncnc32)[C@H](O)[C@@H]1O,inactive
14,CNCC[C@H](Oc1ccc(C(F)(F)F)cc1)c1ccccc1,inactive
15,O=C(c1ccc(Cl)cc1)N1CCN(c2ccc([N+](=O)[O-])c3ncccc23)CC1,inactive
16,COC(=O)c1c(C)[nH]c(C)c1C(=O)c1ccccc1Cc1ccccc1,inactive
17,O=[N+]([O-])c1ccc(CSc2ncnc3c2ncn3[C@@H]2O[C@H](CO)[C@@H](O)[C@H]2O)cc1,inactive
18,CSc1nc(N)c2ncn([C@@H]3O[C@H](COP(=O)(O)OP(=O)(O)OP(=O)(O)O)[C@@H](O)[C@H]3O)c2n1,inactive
19,Cc1cc(NC2CCCCC2)nc(-n2nc(C)cc2C)n1,inactive

row,Compound,outcome
1,NC(CCCP(=O)(O)O)C(=O)O (configuration not stated),inactive
2,O=C1/C(=C/c2ccsc2)CC/C1=C\c1cccs1,inactive
3,COc1cc(OC)c(/C=C2/C(=O)Nc3ccccc32)c(OC)c1,inactive
4,NCC1OC(O[C@H]2[C@H](O)[C@@H](OC3C(O)C(N)CC(N)C3OC3OC(CO)C(O)C(O)C3N)O[C@@H]2CO)C(N)C(O)C1O (some centres not stated),inactive
5,CC(=O)SCC[N+](C)(C)C,inactive
6,CN1C2CC(OC(=O)[C@H](CO)c3ccccc3)CC1C1OC12 (some centres not stated),inactive
7,CCCCCCCCCCCCCCCCCC(=O)NCC(COP(=O)([O-])OCC[N+](C)(C)C)OCC (configuration not stated),inactive
8,Nc1ncnc2c1ncn2[C@@H]1O[C@H](COP(=O)(O)OP(=O)(O)OP(=O)(O)OP(=O)(O)OC[C@@H]2O[C@H](n3cnc4c(N)ncnc43)[C@@H](O)[C@H]2O)[C@@H](O)[C@H]1O,inactive
9,CCCN(CC1CC1)c1nc(C)nc(Nc2c(Cl)cc(Cl)cc2Cl)c1Cl,inactive
10,Nc1nc(Cl)nc2c1ncn2[C@@H]1O[C@H](CO)[C@@H](O)[C@H]1O,inactive
11,C=CC(C)=C[C@@]1(C)SC(=O)C(C)=C1O,inactive
12,C[N+]1(C)CCC(OC(=O)C(c2ccccc2)c2ccccc2)CC1,inactive
13,CC1OC1P(=O)(O)O (configuration not stated),inactive
14,N#C/C(=C\c1ccc(-c2cc(Cl)ccc2Cl)o1)C(=O)Nc1cccc2ncccc12,inactive
15,CN1CC(=O)N/C1=N/C(=O)Nc1cccc(Cl)c1,inactive
16,Clc1ccc(N2CCN(Cc3c[nH]c4ncccc34)CC2)cc1,inactive
17,CCCCCCCCCCCCCCCCCCNC(=O)OCC(COP(=O)([O-])OCC[n+]1ccsc1)OC (configuration not stated),inactive
18,O=P(O)(O)C(Cl)(Cl)P(=O)(O)O,inactive
